Results on 27 compounds are retold here after PubChem BioAssay AID686979 (National Center for Advancing Translational Sciences (NCATS), 2013).

In all, about 420,000 compounds went through this assay and about 50,000 (12%) were called active. Inconclusive results (about 26%) are left out. The call rests on the fitted dose curve; in most records, active means well fitted inhibition curve with a large enough effect; inconclusive means small, poorly fitted or top-dose-only effect; inactive means flat fitted curve, though single readings scatter. The entries come from a sample that favours actives as a whole.
On the % scale 0 is the no-effect control and ±100 the full control effect; potency means the concentration at half of the fitted maximal effect.

The assay is described as follows: qHTS for Inhibitors of human tyrosyl-DNA phosphodiesterase 1 (TDP1): qHTS in cells in presence of CPT. Further: nearly all actives have a fitted effect of over 55% in size. The conditions noted are these: chicken DT40 Tdp1-/-;hTDP1 cells + 20 nM CPT, ATP luminescence, 48 h; series mostly up to 46.2 µM; activity change, negative = growth inhibition: at the top concentration. A digest of the protocol:
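Cell growth measured by CellTiter-Glo luminescence after a minimum 48 h, 37 C compound exposure with 20 nM CPT in Tdp1-knockout DT40 cells stably expressing hTDP1, seeded 400/well; qHTS titration format.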
A general note: Quantitative high-throughput screening tests each substance at several concentrations.
As to `Cc1ccc(-c2nnc3c4ccccc4c(C)nn23)cc1NC(=O)c1cccc(Br)c1`, the “activity change, negative = growth inhibition” value is -2.49% (inactive).

With `CC(C)C(NC(=O)C1CCC(C(C)(C)C)CC1)C(=O)NCCCN1CCCCC1` (configuration not stated), the “activity change, negative = growth inhibition” value was 26.4% (inactive).

Consider `Cc1cccc(-c2ncc(CN3CCC(CO)(CCCc4ccccc4)CC3)cn2)c1`, for which the Potency is 23.1 µM (active).

With `COc1ccccc1-c1ccnc(-n2ncc(C(=O)NCCc3ccncc3)c2C)n1`, the activity change, negative = growth inhibition was 39.7% [at 9.04 µM] (inactive).

As for `Cc1ccc(Nc2cc(=O)n(C3CCCCC3)c(=O)[nH]2)cc1C`, the “activity change, negative = growth inhibition” value was -15.9% (inactive).

`COc1ccc(-c2noc(CN(C)S(=O)(=O)c3ccc(C)cc3)n2)cc1`: the Potency was 16.4 µM (active).

For the compound `COc1ccccc1CN1CCCC(N2CCN(c3ccc(F)cc3)CC2)C1` (configuration not stated), the “activity change, negative = growth inhibition” value was -27.6% (inactive).

Take `O=C(N/N=C/c1ccco1)c1csc2c1CCCC2`: the “activity change, negative = growth inhibition” value was -2.91% (inactive).

In the case of `CN(C)N=Nc1ccc2nc[nH]c2c1`, the “activity change, negative = growth inhibition” value is -13.5% (inactive).

On to `CC(=O)Nc1ccc(NC(=O)c2ccc3c(c2)C(=O)N(c2ccccc2C)C3=O)cc1`, for which the “activity change, negative = growth inhibition” value was -2.84% (inactive).

Turning to `CN(C(=O)CC1C(=O)NCCN1Cc1ccc(F)cc1Cl)C1CCCCC1` (configuration not stated), the “activity change, negative = growth inhibition” value is -15.5% (inactive).

On to `CCc1cc(-c2nnn(CCC3COCCO3)c2CC)ccc1-c1cn(Cc2ccc3ccccc3c2)nn1` (configuration not stated), for which the Potency was 5.8 µM (active).

Consider `Cc1cccc(NS(=O)(=O)c2ccc(-c3cnc(C4CC4)o3)cc2)c1`, for which the Potency was 0.731 µM (active).

In the case of `COc1ccccc1NC(=O)c1cc(N2C(=O)C3C4CCC(C4)C3C2=O)ccc1Cl` (configuration not stated), the “activity change, negative = growth inhibition” value was 3.9% (inactive).

Regarding `O=C(CS(=O)(=O)c1cn(Cc2cccc(F)c2)c2ccccc12)N1CCCCC1`, the “activity change, negative = growth inhibition” value was -23.9% (inactive).

On to `CC1CCCN(c2cc3c(cc2F)c(=O)c(S(=O)(=O)c2cccc(Cl)c2)cn3Cc2ccccc2)C1` (configuration not stated), for which the “activity change, negative = growth inhibition” value is 0.498% (inactive).

Consider `O=C(Nc1cccc(C(F)(F)F)c1)c1cnccn1`, for which the “activity change, negative = growth inhibition” value is 0.881% (inactive).

As for `COc1ccc2c(CC(=O)OCC(=O)NC(N)=O)coc2c1`, the “activity change, negative = growth inhibition” value was -2.76% (inactive).

For the compound `COC(=O)c1ccc(CNC(=O)C2CCC(=O)N(Cc3cccc(F)c3)C2)cc1` (configuration not stated), the “activity change, negative = growth inhibition” value is 1.7% (inactive).

For `Cc1ccc(C(NC(=O)C2CCN(CCOc3ccc(Cl)cc3Cl)CC2)c2ccccn2)cc1` (configuration not stated), the Potency was 25.9 µM (active).

As to `CCOc1ccc(N(CC)C(=O)c2cc3c(=O)oc4ccccc4c3s2)cc1`, the “activity change, negative = growth inhibition” value is -22.2% (inactive).

As for `O=C(c1c(F)cccc1F)N1CCN(c2ncc(Br)cn2)CC1`, the “activity change, negative = growth inhibition” value is 20.1% (inactive).

For the compound `Cn1c(=O)nc2n(-c3ccc(Br)cc3)c3cccc(Cl)c3cc-2c1=O`, the “activity change, negative = growth inhibition” value was 5.86% (inactive).

For `Cc1ccc(NC(=O)c2ccn(C(=O)Nc3ccccc3)n2)c(C)c1`, the “activity change, negative = growth inhibition” value is -14.8% (inactive).

For the compound `Cc1cc(C)cc(N(CCC#N)C(=O)CN2C(=O)NC3(CCCC3)C2=O)c1`, the “activity change, negative = growth inhibition” value was -11.4% (inactive).

For `O=C1NC(=O)C(c2ccc(Cl)cc2)N1` (configuration not stated), the “activity change, negative = growth inhibition” value is -9.04% (inactive).

Regarding `O=S1(=O)C=C(SCCN2CCCC2)c2ccccc21`, the “activity change, negative = growth inhibition” value was 4.47% (inactive).
